We go through 24 molecules from PubChem BioAssay (EPA / NIEHS).

Structures are written as SMILES. Results filed as inconclusive are left out. The source made the active and inactive calls. The calls were made as follows, unless noted: active = hit-call score of the fitted dose curve at least 0.9, where 1 is the maximum; inactive = score below 0.9.

Read-out in assay [1]: Monokine induced gamma interferon (MIG), CXCL9 (gene 4283)
The experiment in a line: BSK_3C_MIG: BioMAP Diversity Plus: 3C Assay for Monokine induced gamma interferon (MIG) Biomarker Activity (AID 2283021). As to conditions: primary human endothelial cells (HUVEC); actives raise or lower the signal. The procedure, abridged: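 After 24 h of treatment, human umbilical vein endothelial cultures (3C system) had their MIG biomarker level determined by ELISA, with DMSO serving as negative control.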

The nature of assay [2]: BSK_3C_SRB: Viability Assessment in the BioMAP Diversity Plus: 3C Assay (AID 2283023).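 Also: fitted both ways against DMSO so a hit may be signal rise or drop.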 As to conditions: primary human endothelial cells (HUVEC). The procedure, abridged:
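Cells were dosed with chemical, cultured 24 h, fixed with 10% TCA, stained with 0.1% SRB and read at 560 nm. Human umbilical vein endothelium was used; DMSO served as negative control and baseline.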

Read-out in assay [3]: Matrix Metallopeptidase 1 (MMP1), MMP1 (gene 4312)
In words: BSK_BE3C_MMP1: BioMAP Diversity Plus: BE3C Assay for Matrix Metallopeptidase 1 (MMP1) Biomarker Activity (AID 2283024). To be noted: primary human bronchial epithelial cells; actives raise or lower the signal. The procedure, abridged:
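Dose cells, wait 24 h, run MMP1 ELISA; cells are human bronchial epithelial primaries. Both increases and decreases relative to DMSO counted.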

Assay [4] is described as follows: BSK_3C_Vis: BioMAP Diversity Plus: 3C Assay for Morphology Visualization (AID 2283025).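 Also: fitted both ways so gain or loss versus DMSO counts.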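 As to AC50: light microscopy image of cell morphology used as background control.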 To be noted: primary human endothelial cells (HUVEC). In outline: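 Endothelial cells from human umbilical vein were treated with test chemicals for 24 h and inspected by light microscopy for changes in cell conformation.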
Read-out in assay [5]: Pselectin, SELP (gene 6403)
In words: BSK_4H_Pselectin: BioMAP Diversity Plus: 4H Assay for Pselectin Biomarker Activity (AID 2283026). As to conditions: primary human endothelial cells (HUVEC); actives raise or lower the signal. In outline:
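Human vascular endothelium from umbilical vein; P-selectin measured by ELISA at 24 h post-dose, with cytotoxicity checked by sulforhodamine B total-protein staining in parallel cultures (0.1% SRB after 10% TCA fixation, read at 560 nm).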

Assay [6] is described as follows: BSK_4H_SRB: Viability Assessment in the BioMAP Diversity Plus: 4H Assay (AID 2283027).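 Also: cells exposed to compound for 24 h before staining.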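 As to AC50: curves fitted both ways versus DMSO so AC50 may be loss or gain.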 As to conditions: primary human endothelial cells (HUVEC). In outline:
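Human umbilical vein endothelial cells, 24 h after chemical dosing; total protein measured by 0.1% sulforhodamine B staining after 10% TCA fixation, read at 560 nm. Bidirectional fitting against DMSO.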

Assay [7] in a line: BSK_BE3C_SRB: Viability Assessment in the BioMAP Diversity Plus: BE3C Assay (AID 2283028). To be noted: primary human bronchial epithelial cells. The procedure, abridged:
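Overt cytotoxicity was assessed as total protein in confluent human primary bronchial epithelial cultures 24 h after chemical addition, using 0.1% sulforhodamine B staining read at 560 nm.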

Read-out in assay [8]: Thrombomodulin, THBD (gene 7056)
In words: BSK_3C_Thrombomodulin: BioMAP Diversity Plus: 3C Assay for Thrombomodulin Biomarker Activity (AID 2283029). As to conditions: primary human endothelial cells (HUVEC); actives raise or lower the signal. The procedure, abridged:
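Thrombomodulin ELISA, human primary HUVEC, 24 h post-dose; data fitted in both directions relative to DMSO.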

Read-out in assay [9]: Urokinase-type plasminogen activator receptor (uPAR), PLAUR (gene 5329)
In words: BSK_4H_uPAR: BioMAP Diversity Plus: 4H Assay for Urokinase-type plasminogen activator receptor (uPAR) Biomarker Activity (AID 2283030). To be noted: primary human endothelial cells (HUVEC); actives raise or lower the signal. The procedure, abridged:
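Chemicals are dosed onto human vascular endothelial primary cells (umbilical vein). After 24 h, uPAR is read by ELISA. Gain or loss of signal is fitted relative to DMSO.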

The target of assay [10] is human Vitamin D Receptor (VDR), VDR (gene 7421) (UniProt P11473). The experiment in a line: ATG_VDR_TRANS: Attagene TRANS-FACTORIAL HepG2 Assay for human Vitamin D Receptor (VDR) (AID 2283022; active = hit-call score of the fitted dose curve at least 0.9, where 1 is the maximum). In outline:
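Fluorescence of labelled reporter cDNA fragments, resolved by capillary electrophoresis, gives mRNA induction after 24 h treatment of HepG2 cells carrying transfected Gal4-fusion reporter units. Activity is fitted in the positive direction with DMSO as baseline.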

Chain of human Vitamin D Receptor (VDR), VDR (gene 7421) (P11473 whole entry, looked up, the tested form may be a part): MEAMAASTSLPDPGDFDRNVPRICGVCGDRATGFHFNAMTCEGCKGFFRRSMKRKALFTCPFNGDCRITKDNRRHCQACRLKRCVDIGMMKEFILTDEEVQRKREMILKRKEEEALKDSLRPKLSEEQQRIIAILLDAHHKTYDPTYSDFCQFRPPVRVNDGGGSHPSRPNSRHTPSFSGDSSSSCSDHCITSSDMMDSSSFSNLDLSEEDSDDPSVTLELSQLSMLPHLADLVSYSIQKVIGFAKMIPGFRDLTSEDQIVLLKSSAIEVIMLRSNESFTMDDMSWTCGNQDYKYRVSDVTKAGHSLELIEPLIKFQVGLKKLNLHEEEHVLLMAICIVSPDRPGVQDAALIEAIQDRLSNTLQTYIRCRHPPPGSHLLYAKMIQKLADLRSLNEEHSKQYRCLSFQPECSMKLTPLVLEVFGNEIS

With `CCOC(=O)C(C)(C)Oc1ccc(Cl)cc1`, the result in [1], in assay [2], in assay [3], in assay [4], in [5] and in assay [6] was inactive. The result in assay [7] and in [8] was inactive.

Take `Cc1ccccc1Cl`: the outcome in assay [1], in assay [2], in [3], in assay [4], in [5] and in assay [6] was inactive. Further, the result in [7], in assay [8] and in assay [9] was inactive.

With `NCC1(Cc2noc(=O)[nH]2)CCCCC1`, the outcome in [1], in [2], in assay [3], in assay [4], in [5] and in assay [6] was inactive. For the same molecule, the result in [7], in assay [8] and in [9] was inactive.

Take `COCCOCCOC`: the result in assay [1], in [2], in [3], in assay [4], in [5] and in assay [6] was inactive. Also, the outcome in assay [7], in assay [8] and in [9] was inactive.

Take `O=C(OCCCCCOC(=O)c1ccccc1)c1ccccc1`: the outcome in assay [1], in assay [2], in assay [3], in [4], in assay [5] and in assay [6] was inactive. Moreover, the result in [7], in assay [8] and in [9] was inactive.

As to `CC1(C)CC(N=C=O)CC(C)(CN=C=O)C1` (stereo not given), the result in assay [1], in [2], in assay [3], in [5], in [6] and in assay [7] was inactive. Also, the outcome in [8] and in [9] was inactive. Moreover, the AC50 in assay [4] is 39 µM (active).

`CCCCCCCCCCCCCCCCCC(=O)O`: the outcome in [1], in assay [3], in assay [5], in assay [6], in assay [7] and in assay [8] was inactive. In addition, the AC50 in [2] was 20 µM (active); in assay [4], 39 µM (active).

Turning to `COc1cccc2c1C(=O)c1c(O)c3c(c(O)c1C2=O)C[C@@](O)(C(=O)CO)C[C@@H]3O[C@H]1C[C@H](N)[C@H](O)[C@H](C)O1`, in [10], the outcome was inactive.

For the molecule `Nc1ccc(S(=O)(=O)c2ccc(N)cc2)cc1`, the result in [1], in [2], in [3], in assay [4], in assay [5] and in assay [6] was inactive. The result in assay [7], in assay [8] and in assay [9] was inactive.

With `Cc1cccc(Nc2cc(Cl)nc(SCC(=O)O)n2)c1C`, the outcome in assay [1], in assay [2], in [3], in assay [4], in assay [5] and in [6] was inactive. Besides, the outcome in assay [7], in [8] and in [9] was inactive.

Regarding `Oc1ccc2ccccc2c1N=Nc1ccccc1`, the outcome in [1], in assay [2], in assay [4], in assay [5], in assay [6] and in [7] was inactive. Further, the result in assay [8] and in assay [9] was inactive. Moreover, in [3], the AC50 is 3.97 µM (active).

On to `Cc1ccc2ncccc2c1`, for which the result in assay [1], in [2], in assay [3], in [4], in [5] and in [6] was inactive. Further, the result in [7], in assay [8] and in assay [9] was inactive.

On to `Nc1ccc2c(c1)C(=O)c1ccccc1C2=O`, for which the result in assay [1], in [2], in [3], in assay [4], in assay [5] and in assay [6] was inactive. For the same molecule, the outcome in assay [7], in [8] and in assay [9] was inactive.

As for `Cc1ccc(C)c(C)c1`, the outcome in assay [1], in assay [2], in assay [3], in assay [4], in assay [5] and in assay [6] was inactive. The result in [7], in assay [8] and in [9] was inactive.

On to `Clc1cc(Cl)c(Cl)cc1Cl`, for which the result in [1], in assay [2], in assay [3], in assay [4], in assay [5] and in assay [6] was inactive. Also, the outcome in assay [7], in assay [8] and in assay [9] was inactive.

`CC(=O)OC/C=C(\C)CCC=C(C)C`: the outcome in assay [1], in assay [2], in assay [3], in assay [4], in [5] and in assay [6] was inactive. Besides, the outcome in assay [7], in assay [8] and in assay [9] was inactive.

`COc1cc(/C=C/C(=O)CC(=O)/C=C/c2ccc(O)c(OC)c2)ccc1O`: the outcome in assay [10] was inactive.

On to `Cc1nc(-c2ccc3c(c2)CCN(CCC2CCC(NC(=O)/C=C/c4ccc(F)cc4)CC2)CC3)no1` (stereo not given), for which the result in assay [1], in assay [3] and in assay [7] was inactive. Moreover, the AC50 in [2] is 6.26 µM (active); in assay [4] it was 6.4 µM (active); in assay [5], 5.65 µM (active); in assay [6], 6.89 µM (active); in assay [8], 9.3 µM (active).

On to `CC=Cc1ccc(O)c(OC)c1`, for which the result in assay [1], in [2], in [3], in assay [4], in [5] and in assay [6] was inactive. Also, the result in [7], in [8] and in [9] was inactive.

For the molecule `CC(=O)OCCOCCOCCOC(C)=O`, the outcome in assay [1], in assay [2], in assay [3], in assay [4], in [5] and in [6] was inactive. The outcome in assay [7] and in assay [8] was inactive.

Take `CC(=O)Oc1ccccc1C(=O)O`: the result in assay [1], in [2], in assay [3], in assay [4], in assay [5] and in [6] was inactive. The result in [7] and in assay [8] was inactive.

On to `CCCCCCCCCCC`, for which the result in assay [1], in assay [2], in assay [3], in assay [4], in assay [5] and in [6] was inactive. Also, the result in assay [7], in [8] and in [9] was inactive.

Regarding `CC(=O)C(C)=CC1C(C)=CCCC1(C)C` (stereo not given), the outcome in assay [1], in [2], in [3], in [4], in assay [5] and in assay [6] was inactive. Besides, the result in assay [7], in [8] and in assay [9] was inactive.

On to `CCCc1cc(=O)[nH]c(=S)[nH]1`, for which the outcome in [1], in assay [2], in assay [3], in assay [4], in [5] and in [6] was inactive. For the same molecule, the result in [7], in assay [8] and in assay [9] was inactive.

For orientation: AC50 means the midpoint of the concentration-response curve, whichever way the signal moves.
